This is an account of results in ChEMBL document CHEMBL1961873, “Compounds: GSK PKIS; Assays: Nanosyn kinase panel” (2012).

SMILES strings stand for the structures.

For assay [1], the target named is T1, Inhibitor of nuclear factor kappa-B kinase subunit epsilon (Homo sapiens) (UniProt Q14164).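 Note: reported values are averaged percent inhibition figures against human IKKε.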
T1 sequence (whole entry): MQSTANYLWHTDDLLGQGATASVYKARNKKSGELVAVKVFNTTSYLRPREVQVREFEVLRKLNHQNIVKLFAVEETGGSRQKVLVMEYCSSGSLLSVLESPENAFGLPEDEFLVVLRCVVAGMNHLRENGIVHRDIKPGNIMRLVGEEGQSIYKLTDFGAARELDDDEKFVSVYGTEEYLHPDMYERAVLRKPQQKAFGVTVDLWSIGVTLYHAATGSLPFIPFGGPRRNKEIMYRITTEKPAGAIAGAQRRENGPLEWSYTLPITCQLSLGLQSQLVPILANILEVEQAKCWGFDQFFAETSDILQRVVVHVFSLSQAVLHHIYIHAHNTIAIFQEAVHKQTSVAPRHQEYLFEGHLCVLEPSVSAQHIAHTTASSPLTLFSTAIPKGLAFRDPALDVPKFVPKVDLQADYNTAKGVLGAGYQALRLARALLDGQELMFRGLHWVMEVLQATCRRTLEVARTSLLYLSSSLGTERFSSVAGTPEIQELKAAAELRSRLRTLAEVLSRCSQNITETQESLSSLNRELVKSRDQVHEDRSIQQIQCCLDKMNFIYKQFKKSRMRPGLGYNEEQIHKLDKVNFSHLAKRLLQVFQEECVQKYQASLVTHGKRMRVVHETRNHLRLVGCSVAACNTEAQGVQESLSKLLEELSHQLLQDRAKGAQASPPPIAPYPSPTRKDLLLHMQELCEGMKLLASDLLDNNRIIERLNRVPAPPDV
The conditions noted are these: at 1 µM.

Assay [2] addresses T2, Serine/threonine-protein kinase Nek1 (Homo sapiens) (UniProt Q96PY6).
T2 sequence (whole entry): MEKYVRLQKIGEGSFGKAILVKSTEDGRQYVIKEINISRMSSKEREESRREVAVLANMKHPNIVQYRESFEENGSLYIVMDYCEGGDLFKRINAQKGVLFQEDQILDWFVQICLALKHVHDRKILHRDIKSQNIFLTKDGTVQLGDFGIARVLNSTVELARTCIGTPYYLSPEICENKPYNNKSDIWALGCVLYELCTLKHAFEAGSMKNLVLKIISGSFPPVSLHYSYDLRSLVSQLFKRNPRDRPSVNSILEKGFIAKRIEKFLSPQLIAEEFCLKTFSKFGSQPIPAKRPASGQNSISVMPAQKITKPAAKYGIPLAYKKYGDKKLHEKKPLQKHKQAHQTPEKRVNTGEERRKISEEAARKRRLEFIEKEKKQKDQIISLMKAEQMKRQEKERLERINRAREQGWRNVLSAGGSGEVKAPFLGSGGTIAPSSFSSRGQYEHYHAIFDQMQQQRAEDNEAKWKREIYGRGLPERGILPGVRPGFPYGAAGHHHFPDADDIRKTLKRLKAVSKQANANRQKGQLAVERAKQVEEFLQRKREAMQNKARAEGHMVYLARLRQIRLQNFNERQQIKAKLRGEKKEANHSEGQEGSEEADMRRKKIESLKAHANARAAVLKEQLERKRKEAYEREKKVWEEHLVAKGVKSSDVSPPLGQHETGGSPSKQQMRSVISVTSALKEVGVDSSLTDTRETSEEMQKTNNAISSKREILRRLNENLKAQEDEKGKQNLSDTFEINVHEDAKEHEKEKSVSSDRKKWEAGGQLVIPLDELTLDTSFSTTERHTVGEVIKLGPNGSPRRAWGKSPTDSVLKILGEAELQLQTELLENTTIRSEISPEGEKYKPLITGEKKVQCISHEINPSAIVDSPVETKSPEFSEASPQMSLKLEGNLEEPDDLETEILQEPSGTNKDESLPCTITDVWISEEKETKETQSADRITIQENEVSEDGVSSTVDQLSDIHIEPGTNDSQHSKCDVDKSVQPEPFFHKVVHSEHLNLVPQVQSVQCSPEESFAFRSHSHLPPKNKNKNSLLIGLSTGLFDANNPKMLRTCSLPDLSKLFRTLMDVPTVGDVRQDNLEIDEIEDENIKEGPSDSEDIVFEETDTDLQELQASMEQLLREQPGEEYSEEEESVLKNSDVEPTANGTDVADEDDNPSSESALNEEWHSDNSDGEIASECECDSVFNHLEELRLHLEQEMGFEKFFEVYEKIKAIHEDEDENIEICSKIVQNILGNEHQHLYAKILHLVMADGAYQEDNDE
The conditions noted are these: at 0.1 µM.

For assay [3], the target named is T2, Serine/threonine-protein kinase Nek1 (Homo sapiens). The conditions noted are these: at 1 µM.
In assay [4] the target is T3, Serine/threonine-protein kinase Nek2 (Homo sapiens) (UniProt P51955).
T3 sequence (whole entry): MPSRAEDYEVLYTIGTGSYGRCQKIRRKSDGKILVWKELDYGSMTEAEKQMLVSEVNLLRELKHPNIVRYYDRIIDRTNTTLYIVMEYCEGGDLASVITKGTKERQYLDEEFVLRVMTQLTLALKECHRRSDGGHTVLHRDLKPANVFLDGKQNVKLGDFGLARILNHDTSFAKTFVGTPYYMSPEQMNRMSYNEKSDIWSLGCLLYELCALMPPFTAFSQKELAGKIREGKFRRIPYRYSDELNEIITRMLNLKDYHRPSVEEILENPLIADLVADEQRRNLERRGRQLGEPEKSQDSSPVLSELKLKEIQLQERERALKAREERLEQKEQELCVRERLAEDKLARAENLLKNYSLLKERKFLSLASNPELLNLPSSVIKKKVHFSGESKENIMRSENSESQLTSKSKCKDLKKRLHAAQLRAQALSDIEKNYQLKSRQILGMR
The conditions noted are these: at 0.1 µM.

The target of assay [5] is T3, Serine/threonine-protein kinase Nek2 (Homo sapiens). The conditions noted are these: at 1 µM.
Assay [6] has as its target Serine/threonine-protein kinase Nek6 (Homo sapiens) (UniProt Q9HC98). The conditions noted are these: at 0.1 µM.
The target is the same in assay [7]. The conditions noted are these: at 1 µM.
Assay [8] addresses Serine/threonine-protein kinase Nek7 (Homo sapiens) (UniProt Q8TDX7). The following applies: at 0.1 µM.
Assay [9] shares this target. The following applies: at 1 µM.
For assay [10], the target named is T4, Serine/threonine-protein kinase Nek9 (Homo sapiens) (UniProt Q8TD19).
T4 sequence (whole entry): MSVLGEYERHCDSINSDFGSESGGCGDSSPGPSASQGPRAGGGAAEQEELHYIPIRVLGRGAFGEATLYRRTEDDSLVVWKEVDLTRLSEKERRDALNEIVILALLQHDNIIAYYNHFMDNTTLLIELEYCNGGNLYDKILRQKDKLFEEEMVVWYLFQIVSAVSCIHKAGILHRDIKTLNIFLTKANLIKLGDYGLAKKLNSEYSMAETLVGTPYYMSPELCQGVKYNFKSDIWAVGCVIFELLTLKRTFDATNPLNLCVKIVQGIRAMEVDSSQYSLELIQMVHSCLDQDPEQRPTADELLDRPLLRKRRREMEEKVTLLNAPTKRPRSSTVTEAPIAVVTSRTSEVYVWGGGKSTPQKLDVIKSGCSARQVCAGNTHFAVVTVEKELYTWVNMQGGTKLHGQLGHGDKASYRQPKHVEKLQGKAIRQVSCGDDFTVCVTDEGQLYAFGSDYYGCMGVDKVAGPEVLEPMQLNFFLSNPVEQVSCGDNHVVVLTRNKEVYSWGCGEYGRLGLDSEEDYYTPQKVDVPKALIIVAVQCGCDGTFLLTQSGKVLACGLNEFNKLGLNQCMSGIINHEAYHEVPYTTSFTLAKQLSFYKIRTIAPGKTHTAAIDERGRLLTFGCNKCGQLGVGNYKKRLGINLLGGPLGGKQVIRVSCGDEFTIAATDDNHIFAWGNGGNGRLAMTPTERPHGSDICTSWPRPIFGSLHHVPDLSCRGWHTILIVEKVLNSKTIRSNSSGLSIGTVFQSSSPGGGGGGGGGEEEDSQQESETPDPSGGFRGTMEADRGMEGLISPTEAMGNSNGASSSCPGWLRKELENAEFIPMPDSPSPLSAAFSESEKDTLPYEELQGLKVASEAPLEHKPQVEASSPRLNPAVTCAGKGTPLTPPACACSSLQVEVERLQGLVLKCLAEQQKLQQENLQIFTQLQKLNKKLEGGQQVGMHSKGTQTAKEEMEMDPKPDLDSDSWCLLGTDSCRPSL
The following applies: at 0.1 µM.

The target of assay [11] is T4, Serine/threonine-protein kinase Nek9 (Homo sapiens). The conditions noted are these: at 1 µM.
Assay [12] has as its target Serine/threonine-protein kinase PLK1 (Homo sapiens) (UniProt P53350). The following applies: at 0.1 µM.
Assay [13] shares this target. The conditions noted are these: at 1 µM.
Assay [14] addresses T5, Dual specificity protein kinase TTK (Homo sapiens) (UniProt P33981).
T5 sequence (whole entry): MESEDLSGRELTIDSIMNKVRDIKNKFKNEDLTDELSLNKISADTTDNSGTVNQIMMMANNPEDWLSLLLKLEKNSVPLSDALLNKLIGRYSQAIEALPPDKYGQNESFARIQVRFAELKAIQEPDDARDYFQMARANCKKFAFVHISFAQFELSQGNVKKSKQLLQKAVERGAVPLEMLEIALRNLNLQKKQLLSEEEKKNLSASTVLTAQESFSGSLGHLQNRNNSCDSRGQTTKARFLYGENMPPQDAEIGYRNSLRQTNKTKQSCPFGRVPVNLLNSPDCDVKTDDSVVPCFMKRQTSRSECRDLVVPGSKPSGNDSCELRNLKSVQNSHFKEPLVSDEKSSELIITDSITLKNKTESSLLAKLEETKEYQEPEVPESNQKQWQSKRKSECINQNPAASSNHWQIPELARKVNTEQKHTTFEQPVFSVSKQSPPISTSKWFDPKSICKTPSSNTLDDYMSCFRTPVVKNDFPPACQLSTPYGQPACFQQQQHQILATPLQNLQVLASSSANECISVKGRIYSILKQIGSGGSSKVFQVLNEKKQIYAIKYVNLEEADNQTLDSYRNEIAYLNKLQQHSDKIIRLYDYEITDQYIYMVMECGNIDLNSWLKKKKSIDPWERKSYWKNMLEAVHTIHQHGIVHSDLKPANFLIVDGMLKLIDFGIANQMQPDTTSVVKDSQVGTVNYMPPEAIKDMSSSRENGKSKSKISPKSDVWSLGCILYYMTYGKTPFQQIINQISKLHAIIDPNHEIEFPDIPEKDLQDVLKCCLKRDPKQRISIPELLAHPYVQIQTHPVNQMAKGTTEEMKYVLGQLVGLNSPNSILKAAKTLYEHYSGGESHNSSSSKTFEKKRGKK
The following applies: at 0.1 µM.

Assay [15] relates to T6, Receptor-type tyrosine-protein kinase FLT3 (Homo sapiens), P36888 [D835Y].
T6 sequence (whole entry): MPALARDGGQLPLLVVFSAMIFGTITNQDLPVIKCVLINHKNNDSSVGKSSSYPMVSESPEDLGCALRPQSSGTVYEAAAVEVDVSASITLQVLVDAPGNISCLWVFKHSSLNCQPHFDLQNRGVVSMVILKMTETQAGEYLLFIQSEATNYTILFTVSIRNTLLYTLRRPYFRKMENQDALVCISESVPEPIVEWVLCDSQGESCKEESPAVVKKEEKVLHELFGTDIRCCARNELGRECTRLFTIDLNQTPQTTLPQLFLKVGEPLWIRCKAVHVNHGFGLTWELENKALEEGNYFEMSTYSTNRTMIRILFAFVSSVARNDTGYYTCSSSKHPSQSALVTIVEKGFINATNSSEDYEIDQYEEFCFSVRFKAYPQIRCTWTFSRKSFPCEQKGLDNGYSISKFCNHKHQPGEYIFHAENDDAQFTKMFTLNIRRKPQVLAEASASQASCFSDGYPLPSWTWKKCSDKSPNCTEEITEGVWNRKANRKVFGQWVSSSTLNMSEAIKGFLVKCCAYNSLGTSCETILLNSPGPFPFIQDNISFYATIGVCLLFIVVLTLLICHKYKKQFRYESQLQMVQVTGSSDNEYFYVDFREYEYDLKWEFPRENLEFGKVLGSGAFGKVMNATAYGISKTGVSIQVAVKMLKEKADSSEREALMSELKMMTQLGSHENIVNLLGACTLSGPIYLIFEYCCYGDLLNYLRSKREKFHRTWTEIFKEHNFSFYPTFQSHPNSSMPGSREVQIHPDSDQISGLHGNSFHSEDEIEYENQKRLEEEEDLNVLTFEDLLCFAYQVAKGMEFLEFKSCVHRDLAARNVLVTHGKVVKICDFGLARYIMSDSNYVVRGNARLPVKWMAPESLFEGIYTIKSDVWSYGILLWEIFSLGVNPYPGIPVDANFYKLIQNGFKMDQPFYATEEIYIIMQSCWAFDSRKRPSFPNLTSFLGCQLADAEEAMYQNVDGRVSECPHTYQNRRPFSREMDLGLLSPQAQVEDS
The following applies: at 1 µM.

The target of assay [16] is Vascular endothelial growth factor receptor 3 (Homo sapiens) (UniProt P35916). The conditions noted are these: at 0.1 µM.
Vascular endothelial growth factor receptor 3 (Homo sapiens), sequence (P35916 whole entry): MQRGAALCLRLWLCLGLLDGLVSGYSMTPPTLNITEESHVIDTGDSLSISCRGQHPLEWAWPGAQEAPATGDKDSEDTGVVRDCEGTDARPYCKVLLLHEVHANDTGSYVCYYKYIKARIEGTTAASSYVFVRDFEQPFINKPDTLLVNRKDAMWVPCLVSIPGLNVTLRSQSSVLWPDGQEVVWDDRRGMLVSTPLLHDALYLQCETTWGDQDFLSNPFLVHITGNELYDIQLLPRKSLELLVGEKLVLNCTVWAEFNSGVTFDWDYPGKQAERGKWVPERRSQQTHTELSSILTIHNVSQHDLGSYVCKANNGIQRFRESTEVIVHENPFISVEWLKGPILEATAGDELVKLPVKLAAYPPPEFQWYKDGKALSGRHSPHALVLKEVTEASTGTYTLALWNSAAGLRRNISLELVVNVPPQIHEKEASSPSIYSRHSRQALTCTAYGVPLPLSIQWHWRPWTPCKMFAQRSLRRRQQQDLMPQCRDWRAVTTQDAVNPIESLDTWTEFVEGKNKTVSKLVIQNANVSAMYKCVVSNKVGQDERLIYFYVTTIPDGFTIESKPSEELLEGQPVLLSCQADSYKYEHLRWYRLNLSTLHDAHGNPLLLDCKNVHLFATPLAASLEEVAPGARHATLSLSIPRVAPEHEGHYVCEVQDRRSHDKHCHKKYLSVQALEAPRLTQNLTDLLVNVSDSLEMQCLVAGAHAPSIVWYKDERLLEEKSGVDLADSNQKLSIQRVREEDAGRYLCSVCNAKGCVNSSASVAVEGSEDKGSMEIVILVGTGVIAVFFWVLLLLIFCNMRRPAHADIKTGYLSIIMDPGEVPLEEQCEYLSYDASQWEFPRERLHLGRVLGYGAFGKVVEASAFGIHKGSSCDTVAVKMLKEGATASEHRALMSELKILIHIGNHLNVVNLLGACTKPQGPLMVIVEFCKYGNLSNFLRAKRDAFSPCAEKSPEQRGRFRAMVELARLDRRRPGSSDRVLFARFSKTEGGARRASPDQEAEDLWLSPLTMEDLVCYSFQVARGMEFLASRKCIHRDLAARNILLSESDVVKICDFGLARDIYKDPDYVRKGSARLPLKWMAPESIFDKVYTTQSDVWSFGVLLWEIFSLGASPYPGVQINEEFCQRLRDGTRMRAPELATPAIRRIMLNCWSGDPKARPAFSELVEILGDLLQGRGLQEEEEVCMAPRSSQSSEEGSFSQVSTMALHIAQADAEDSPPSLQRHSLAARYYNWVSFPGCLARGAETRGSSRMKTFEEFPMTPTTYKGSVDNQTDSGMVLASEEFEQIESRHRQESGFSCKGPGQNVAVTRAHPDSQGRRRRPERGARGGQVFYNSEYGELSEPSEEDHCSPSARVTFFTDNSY
Assay [17] shares this target. The following applies: at 1 µM.
The target of assay [18] is Macrophage colony-stimulating factor 1 receptor (Homo sapiens) (UniProt P07333). The conditions noted are these: at 0.1 µM.
Macrophage colony-stimulating factor 1 receptor (Homo sapiens), sequence (P07333 whole entry): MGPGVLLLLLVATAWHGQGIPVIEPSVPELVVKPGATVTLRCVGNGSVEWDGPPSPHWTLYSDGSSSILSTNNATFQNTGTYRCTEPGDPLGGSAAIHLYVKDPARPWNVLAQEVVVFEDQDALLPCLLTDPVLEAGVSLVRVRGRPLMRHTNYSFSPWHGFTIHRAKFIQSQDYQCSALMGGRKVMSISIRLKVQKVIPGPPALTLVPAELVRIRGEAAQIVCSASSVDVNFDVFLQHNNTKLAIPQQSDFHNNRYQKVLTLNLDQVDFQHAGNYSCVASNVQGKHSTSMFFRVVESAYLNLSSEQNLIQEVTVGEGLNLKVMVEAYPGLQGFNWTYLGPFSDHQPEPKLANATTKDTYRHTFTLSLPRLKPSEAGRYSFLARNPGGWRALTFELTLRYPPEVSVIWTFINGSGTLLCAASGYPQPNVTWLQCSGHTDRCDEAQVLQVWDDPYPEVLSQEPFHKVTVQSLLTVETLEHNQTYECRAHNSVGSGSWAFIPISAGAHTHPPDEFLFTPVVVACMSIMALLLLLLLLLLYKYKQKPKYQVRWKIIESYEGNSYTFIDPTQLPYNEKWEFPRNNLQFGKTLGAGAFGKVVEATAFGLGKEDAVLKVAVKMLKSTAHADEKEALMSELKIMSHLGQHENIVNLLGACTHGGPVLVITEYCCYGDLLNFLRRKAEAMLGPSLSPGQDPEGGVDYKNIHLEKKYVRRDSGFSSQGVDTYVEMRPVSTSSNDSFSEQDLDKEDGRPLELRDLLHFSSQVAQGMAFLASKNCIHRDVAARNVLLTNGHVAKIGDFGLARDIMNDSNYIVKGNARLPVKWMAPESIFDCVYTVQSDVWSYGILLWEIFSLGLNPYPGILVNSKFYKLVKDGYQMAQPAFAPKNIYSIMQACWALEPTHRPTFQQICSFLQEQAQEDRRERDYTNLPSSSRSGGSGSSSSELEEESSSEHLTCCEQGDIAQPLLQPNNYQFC
The target is the same in assay [19]. The following applies: at 1 µM.
Assay [20] concerns the target Tyrosine-protein kinase Fyn (Homo sapiens) (UniProt P06241). The following applies: at 0.1 µM.

Serine/threonine-protein kinase Nek6 (Homo sapiens), sequence (Q9HC98 whole entry): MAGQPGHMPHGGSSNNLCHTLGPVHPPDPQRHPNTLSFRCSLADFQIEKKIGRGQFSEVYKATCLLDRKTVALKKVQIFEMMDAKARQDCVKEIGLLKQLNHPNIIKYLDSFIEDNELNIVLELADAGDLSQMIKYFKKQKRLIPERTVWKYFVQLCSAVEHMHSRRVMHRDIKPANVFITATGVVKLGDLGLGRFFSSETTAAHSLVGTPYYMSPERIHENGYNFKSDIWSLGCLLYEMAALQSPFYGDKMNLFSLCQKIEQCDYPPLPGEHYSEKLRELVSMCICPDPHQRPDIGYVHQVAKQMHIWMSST
Serine/threonine-protein kinase Nek7 (Homo sapiens), sequence (Q8TDX7 whole entry, looked up): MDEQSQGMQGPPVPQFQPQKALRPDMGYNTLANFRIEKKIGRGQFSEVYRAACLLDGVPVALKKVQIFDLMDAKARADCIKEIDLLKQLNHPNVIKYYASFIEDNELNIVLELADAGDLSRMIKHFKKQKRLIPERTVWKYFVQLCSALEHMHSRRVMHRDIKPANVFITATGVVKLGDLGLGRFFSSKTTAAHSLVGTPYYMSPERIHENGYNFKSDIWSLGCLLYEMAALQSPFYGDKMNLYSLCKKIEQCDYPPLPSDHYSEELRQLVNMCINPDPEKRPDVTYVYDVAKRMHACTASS
Serine/threonine-protein kinase PLK1 (Homo sapiens), sequence (P53350 whole entry): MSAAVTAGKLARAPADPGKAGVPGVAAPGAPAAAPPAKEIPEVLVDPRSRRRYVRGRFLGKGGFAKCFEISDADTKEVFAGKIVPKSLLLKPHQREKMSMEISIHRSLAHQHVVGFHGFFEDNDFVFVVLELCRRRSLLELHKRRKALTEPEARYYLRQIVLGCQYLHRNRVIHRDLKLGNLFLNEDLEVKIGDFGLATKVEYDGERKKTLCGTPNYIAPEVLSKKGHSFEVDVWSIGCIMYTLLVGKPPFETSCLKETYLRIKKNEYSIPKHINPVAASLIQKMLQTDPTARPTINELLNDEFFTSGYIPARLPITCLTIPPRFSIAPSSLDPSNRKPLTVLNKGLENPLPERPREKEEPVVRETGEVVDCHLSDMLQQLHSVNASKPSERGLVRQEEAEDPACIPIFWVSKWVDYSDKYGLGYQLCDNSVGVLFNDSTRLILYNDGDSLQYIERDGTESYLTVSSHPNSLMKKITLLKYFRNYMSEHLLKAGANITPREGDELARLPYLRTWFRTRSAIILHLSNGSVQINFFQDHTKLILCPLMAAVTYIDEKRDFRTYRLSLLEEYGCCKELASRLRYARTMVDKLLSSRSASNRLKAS
Tyrosine-protein kinase Fyn (Homo sapiens), sequence (P06241 2-537 limits assumed): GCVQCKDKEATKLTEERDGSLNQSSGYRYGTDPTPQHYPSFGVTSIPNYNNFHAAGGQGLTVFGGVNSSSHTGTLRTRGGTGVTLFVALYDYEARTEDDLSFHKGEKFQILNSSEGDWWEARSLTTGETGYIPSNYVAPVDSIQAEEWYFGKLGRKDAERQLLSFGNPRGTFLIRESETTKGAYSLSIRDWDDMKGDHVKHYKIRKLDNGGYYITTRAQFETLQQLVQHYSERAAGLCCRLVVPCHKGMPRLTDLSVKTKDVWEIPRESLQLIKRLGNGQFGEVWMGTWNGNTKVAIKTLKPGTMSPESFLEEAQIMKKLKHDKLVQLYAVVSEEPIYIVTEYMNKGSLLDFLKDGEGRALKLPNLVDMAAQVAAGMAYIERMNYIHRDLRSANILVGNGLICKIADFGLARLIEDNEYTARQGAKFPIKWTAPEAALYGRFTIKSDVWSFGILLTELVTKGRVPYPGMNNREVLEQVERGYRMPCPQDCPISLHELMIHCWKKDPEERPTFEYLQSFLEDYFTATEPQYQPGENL

Regarding `NC(=O)c1sc(-n2cnc3ccccc32)cc1OCc1ccccc1Br`, the inhibition in assay [1] is 6.21%; in assay [2], 1.75%; in [3], 2.24%; in [4], 4.32%; in assay [5], 3.39%; in [6], -0.26%. Further, the inhibition in assay [7] was 2.86%; in assay [8] it was 3.33%; in assay [9] it was 9.69%; in assay [10], 8.49%; in assay [11] it was 23.5%; in assay [12], 78.3%. The inhibition in [13] is 95.3%; in [14] it was 10.6%; in assay [15], -5.34%; in [16], 2.98%; in assay [17], 4.24%; in assay [18], -0.73%. Moreover, the inhibition in assay [19] amounted to 7.89%; in assay [20], 3.58%.

Turning to `CC(C)c1ccc(Nc2nccc(-c3cnn4ncccc34)n2)cc1`, the inhibition in assay [1] stood at 7.95%; in assay [2], 3.1%; in [3] it was 13.5%; in [4], 3.86%; in assay [5], 8.45%; in assay [6] it was 1.7%. Besides, the inhibition in assay [7] is 3.3%; in assay [8] it was 3.35%; in [9], 4.87%; in [10] it was 11.3%; in [11] it was 11%; in assay [12], 2.9%. Also, the inhibition in assay [13] was determined as 4.81%; in assay [14], 5.54%; in assay [15] it was 23.1%; in [16], 0.79%; in [17], 9.77%; in assay [18], 23%. In addition, the inhibition in [19] was 72.1%; in [20] it was 1.04%.

One may read the inhibition as the relative decrease from the control value, in per cent.
